Source: PubChem BioAssay AID1159580 (chemical genetic matrix, 2015)
About 2,000 (36%) of roughly 5,500 compounds were called active. About 18% were inconclusive and are not listed. Rule as the data show it: active = normalized growth mostly below about 0.91 (no sharp cut-off); inconclusive = no clear call, values can overlap the other calls; inactive = mostly above about 0.92. This is one part of the list.

Assay: chemical genetic growth profiling, strain panel (AID 1159580);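 also: tested at 20 µM; growth read once vehicle control cultures reached saturation at 30 °C; 1 = growth at the plate median or of vehicle wells; lower values mean less growth of the strain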
Settings: growth OD

Measured: normalized growth

NC(=O)c1ccc([N+](=O)[O-])cc1Cl
inactive: S. cerevisiae deletion strains, locus YKL009W, strain mrt4, active compounds read low 0.977 | S. cerevisiae deletion strains, locus YKL068W, active compounds read low 0.977 | S. cerevisiae deletion strains, locus YKL085W, strain MDH1 (second series), active compounds read low 0.98 | S. cerevisiae deletion strains, locus YKL085W, strain MDH1, active compounds read low 0.98 | S. cerevisiae deletion strains, locus YKL160W, strain elf1, active compounds read low 1.03 | S. cerevisiae deletion strains, locus YKL190W, strain CNB1, active compounds read low 0.968 | S. cerevisiae deletion strains, locus YKR001C, strain vps1, active compounds read low 0.969 | S. cerevisiae deletion strains, locus YKR026C, strain gcn3, active compounds read low 0.981 | S. cerevisiae deletion strains, locus YKR091W, strain srl3, active compounds read low 0.977 | S. cerevisiae deletion strains, locus YLL001W, strain dnm1, active compounds read low 1 | S. cerevisiae deletion strains, locus YLL026W, active compounds read low 1.01 | S. cerevisiae deletion strains, locus YLL041C, strain sdh2, active compounds read low 0.982 | S. cerevisiae deletion strains, locus YLR027C, strain aat2, active compounds read low 1.01 | S. cerevisiae deletion strains, locus YLR039C, strain RIC1, active compounds read low 0.927 | S. cerevisiae deletion strains, locus YLR058C, strain SHM2, active compounds read low 0.963 | S. cerevisiae deletion strains, locus YLR102C, strain apc9, active compounds read low 0.971 | S. cerevisiae deletion strains, locus YLR113W, strain HOG1, active compounds read low 0.961 | S. cerevisiae deletion strains, locus YLR221C, strain rsa3, active compounds read low 0.956 | S. cerevisiae deletion strains, locus YLR258W, strain gsy2, active compounds read low 0.956 | S. cerevisiae deletion strains, locus YLR262C, strain YPT6 (second series), active compounds read low 0.991 | S. cerevisiae deletion strains, locus YLR262C, strain YPT6, active compounds read low 0.838 | S. cerevisiae deletion strains, locus YLR268W, strain sec22, active compounds read low 0.961 | S. cerevisiae deletion strains, locus YLR320W, strain mms22, active compounds read low 0.965 | S. cerevisiae deletion strains, locus YLR330W, strain CHS5, active compounds read low 0.98 | S. cerevisiae deletion strains, locus YLR342W, strain FKS1 (second series), active compounds read low 1 | S. cerevisiae deletion strains, locus YLR342W, strain FKS1, active compounds read low 1 | S. cerevisiae deletion strains, locus YLR357W, strain rsc2, active compounds read low 0.965 | S. cerevisiae deletion strains, locus YLR370C, strain arc18, active compounds read low 0.972 | S. cerevisiae deletion strains, locus YLR371W, strain rom2, active compounds read low 0.982 | S. cerevisiae deletion strains, locus YLR384C, strain iki3, active compounds read low 0.992 | S. cerevisiae deletion strains, locus YLR418C, strain cdc73, active compounds read low 0.949 | S. cerevisiae deletion strains, locus YML016C, strain PPZ1, active compounds read low 0.98 | S. cerevisiae deletion strains, locus YML032C, strain rad52, active compounds read low 0.999 | S. cerevisiae deletion strains, locus YML120C, strain ndi1, active compounds read low 1 | S. cerevisiae deletion strains, locus YML124C, strain tub3, active compounds read low 0.984 | S. cerevisiae deletion strains, locus YMR058W, strain fet3, active compounds read low 0.977 | S. cerevisiae deletion strains, locus YMR078C, strain ctf18, active compounds read low 0.977 | S. cerevisiae deletion strains, locus YMR125W, strain sto1, active compounds read low 0.973 | S. cerevisiae deletion strains, locus YMR129W, active compounds read low 0.975 | S. cerevisiae deletion strains, locus YMR205C, strain PFK2, active compounds read low 1.01 | S. cerevisiae deletion strains, locus YMR223W, strain ubp8, active compounds read low 0.988 | S. cerevisiae deletion strains, locus YMR231W, strain pep5, active compounds read low 0.98 | S. cerevisiae deletion strains, locus YMR263W, strain SAP30, active compounds read low 0.968 | S. cerevisiae deletion strains, locus YMR307W, strain GAS1, active compounds read low 0.891 | S. cerevisiae deletion strains, locus YNL067W, strain RPL9B, active compounds read low 0.969 | S. cerevisiae deletion strains, locus YNL071W, strain lat1, active compounds read low 0.974 | S. cerevisiae deletion strains, locus YNL128W, strain TEP1, active compounds read low 0.972 | S. cerevisiae deletion strains, locus YNL153C, strain GIM3, active compounds read low 0.964 | S. cerevisiae deletion strains, locus YNL183C, strain NPR1, active compounds read low 0.895 | S. cerevisiae deletion strains, locus YNL209W, strain ssb2, active compounds read low 0.964 | S. cerevisiae deletion strains, locus YNL233W, strain BNI4, active compounds read low 0.982 | S. cerevisiae deletion strains, locus YNL248C, strain rpa49, active compounds read low 0.931 | S. cerevisiae deletion strains, locus YNL250W, strain rad50, active compounds read low 0.971 | S. cerevisiae deletion strains, locus YNL271C, strain bni1, active compounds read low 0.981 | S. cerevisiae deletion strains, locus YNL298W, strain CLA4, active compounds read low 0.98 | S. cerevisiae deletion strains, locus YNL307C, strain MCK1, active compounds read low 0.989 | S. cerevisiae deletion strains, locus YNL322C, strain KRE1 (second series), active compounds read low 0.983 | S. cerevisiae deletion strains, locus YNL322C, strain KRE1, active compounds read low 0.981 | S. cerevisiae deletion strains, locus YNR049C, strain mso1, active compounds read low 0.97 | S. cerevisiae deletion strains, locus YNR052C, strain pop2, active compounds read low 0.978 | S. cerevisiae deletion strains, locus YOL006C, strain TOP1, active compounds read low 0.886 | S. cerevisiae deletion strains, locus YOL012C, strain htz1 0.79 | S. cerevisiae deletion strains, locus YOL147C, strain pex11, active compounds read low 0.98 | S. cerevisiae deletion strains, locus YOR001W, strain rrp6, active compounds read low 1 | S. cerevisiae deletion strains, locus YOR061W, strain CKA2, active compounds read low 0.951 | S. cerevisiae deletion strains, locus YOR069W, strain VPS5, active compounds read low 0.993 | S. cerevisiae deletion strains, locus YOR070C, strain gyp1, active compounds read low 0.972 | S. cerevisiae deletion strains, locus YOR080W, strain dia2, active compounds read low 0.999 | S. cerevisiae deletion strains, locus YOR083W, strain WHI5, active compounds read low 0.989 | S. cerevisiae deletion strains, locus YOR106W, strain vam3, active compounds read low 0.987 | S. cerevisiae deletion strains, locus YOR136W, strain idh2, active compounds read low 0.99 | S. cerevisiae deletion strains, locus YOR144C, strain elg1, active compounds read low 0.991 | S. cerevisiae deletion strains, locus YOR184W, strain ser1, active compounds read low 0.982 | S. cerevisiae deletion strains, locus YOR231W, strain MKK1, active compounds read low 0.956 | S. cerevisiae deletion strains, locus YOR265W, strain rbl2, active compounds read low 0.985 | S. cerevisiae deletion strains, locus YOR270C, strain vph1, active compounds read low 0.929 | S. cerevisiae deletion strains, locus YOR290C, strain snf2, active compounds read low 0.915 | S. cerevisiae deletion strains, locus YOR316C, strain cot1, active compounds read low 0.962 | S. cerevisiae deletion strains, locus YPL051W, strain arl3, active compounds read low 0.988 | S. cerevisiae deletion strains, locus YPL055C, strain LGE1, active compounds read low 0.941 | S. cerevisiae deletion strains, locus YPL078C, strain atp4, active compounds read low 1.02 | S. cerevisiae deletion strains, locus YPL106C, strain sse1, active compounds read low 0.957 | S. cerevisiae deletion strains, locus YPL240C, strain hsp82, active compounds read low 0.986 | S. cerevisiae deletion strains, locus YPL241C, strain CIN2, active compounds read low 1.01 | S. cerevisiae deletion strains, locus YPL256C, strain CLN2, active compounds read low 0.941 | S. cerevisiae deletion strains, locus YPR119W, strain clb2, active compounds read low 0.986 | S. cerevisiae deletion strains, locus YPR141C, strain kar3, active compounds read low 0.955 | S. cerevisiae deletion strains, locus YPR163C, strain tif3, active compounds read low 0.989 | S. cerevisiae deletion strains, locus YPR167C, strain met16, active compounds read low 0.962 | S. cerevisiae deletion strains, strain wtn01, active compounds read low 0.969 | S. cerevisiae strains, strain wild type, active compounds read low 0.981
